Test results: PubChem BioAssay (NCATS)
Results filed as inconclusive are left out. Entries that show only a call come without a potency. Calls of active or inactive are those of the source. Unless noted, calls come from the whole dose curve; as a rule, active = well fitted curve in the direction sought with a large enough effect in the repeat runs; inconclusive = weak or mixed curves; inactive = no such curve, though single readings can be large; an effect the other way counts as inactive or inconclusive.

How the values were obtained:
[1] = biological target: Cytochrome P450 2D6 (Homo sapiens) (UniProt P10635); assay: Cytochrome P450 family 2 subfamily D member 6 (CYP2D6) small molecule antagonists: luciferase biochemical (cell-free) qHTS assay (AID 1645840); note: nearly all actives have a fitted effect of over 55% in size; note: potency is the fitted concentration of half-maximal effect
Cytochrome P450 2D6 (Homo sapiens), sequence (P10635 whole entry, looked up): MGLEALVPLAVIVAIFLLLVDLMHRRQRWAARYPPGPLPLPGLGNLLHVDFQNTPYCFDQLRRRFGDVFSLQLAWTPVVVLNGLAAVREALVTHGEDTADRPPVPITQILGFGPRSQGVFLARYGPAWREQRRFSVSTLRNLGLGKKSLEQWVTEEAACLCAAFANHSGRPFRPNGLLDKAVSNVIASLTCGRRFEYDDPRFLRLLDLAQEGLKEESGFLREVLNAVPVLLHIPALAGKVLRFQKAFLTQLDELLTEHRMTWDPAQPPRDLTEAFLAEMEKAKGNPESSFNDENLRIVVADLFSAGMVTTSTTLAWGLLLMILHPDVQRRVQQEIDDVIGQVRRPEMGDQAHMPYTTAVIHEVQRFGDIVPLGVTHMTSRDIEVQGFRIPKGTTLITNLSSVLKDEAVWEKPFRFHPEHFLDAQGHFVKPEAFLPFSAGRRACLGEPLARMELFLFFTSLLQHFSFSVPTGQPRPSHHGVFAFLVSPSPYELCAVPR
Procedure, shortened: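 P450-Glo luminescent screen: recombinant CYP2D6 enzyme–proluciferin substrate mix preincubated with compound 10 min at room temperature, then NADPH regeneration added for 1 h at room temperature. Detection reagent added for 20 min; luciferin light read as relative luminescence units.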

[2] = biological target: Cytochrome P450 3A4 (Homo sapiens) (UniProt P08684); assay: Cytochrome P450 family 3 subfamily A member 4 (CYP3A4) small molecule antagonists: luciferase qHTS assay (AID 1645841); note: nearly all actives have a fitted effect of over 45% in size; note: potency is the fitted concentration of half-maximal effect
Cytochrome P450 3A4 (Homo sapiens), sequence (P08684 whole entry, looked up): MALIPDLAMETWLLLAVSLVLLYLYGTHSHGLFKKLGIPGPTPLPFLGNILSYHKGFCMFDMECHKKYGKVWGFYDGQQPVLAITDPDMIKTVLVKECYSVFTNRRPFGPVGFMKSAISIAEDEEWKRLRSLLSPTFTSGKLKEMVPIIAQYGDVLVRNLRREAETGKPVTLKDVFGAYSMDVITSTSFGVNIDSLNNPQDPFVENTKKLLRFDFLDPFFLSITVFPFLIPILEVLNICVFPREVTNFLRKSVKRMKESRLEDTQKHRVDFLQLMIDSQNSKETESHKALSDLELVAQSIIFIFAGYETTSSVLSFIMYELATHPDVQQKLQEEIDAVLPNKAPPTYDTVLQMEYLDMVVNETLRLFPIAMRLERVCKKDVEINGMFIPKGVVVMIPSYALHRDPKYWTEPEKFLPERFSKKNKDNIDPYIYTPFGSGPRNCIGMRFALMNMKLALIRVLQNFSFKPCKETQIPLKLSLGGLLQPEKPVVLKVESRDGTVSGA
Procedure, shortened: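 P450-Glo CYP3A4 enzyme with proluciferin substrate was preincubated with DMSO-dissolved compounds for 10 min at room temperature. NADPH regeneration solution started a 1 h reaction. Detection reagent stopped it, and luminescence was read after 20 min.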

[3] = biological target: Cytochrome P450 2C9 (Homo sapiens) (UniProt P11712); assay: Cytochrome P450 family 2 subfamily C member 9 (CYP2C9) small molecule antagonists: luciferase biochemical (cell-free) qHTS assay (AID 1645842); note: nearly all actives have a fitted effect of over 55% in size; note: potency is the fitted concentration of half-maximal effect
Cytochrome P450 2C9 (Homo sapiens), sequence (P11712 whole entry, looked up): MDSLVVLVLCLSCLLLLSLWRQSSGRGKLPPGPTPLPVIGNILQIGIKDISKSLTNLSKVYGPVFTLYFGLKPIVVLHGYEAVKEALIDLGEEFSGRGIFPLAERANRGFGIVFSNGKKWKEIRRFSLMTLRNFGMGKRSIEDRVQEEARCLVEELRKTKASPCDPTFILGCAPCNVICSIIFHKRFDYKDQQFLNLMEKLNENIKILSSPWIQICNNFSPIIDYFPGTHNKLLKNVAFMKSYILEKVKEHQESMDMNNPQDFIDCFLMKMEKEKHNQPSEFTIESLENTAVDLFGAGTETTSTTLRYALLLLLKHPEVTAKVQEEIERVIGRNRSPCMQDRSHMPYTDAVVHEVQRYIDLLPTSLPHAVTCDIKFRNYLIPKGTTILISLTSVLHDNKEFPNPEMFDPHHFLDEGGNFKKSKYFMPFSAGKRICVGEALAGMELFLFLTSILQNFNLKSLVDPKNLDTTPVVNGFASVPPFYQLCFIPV
Procedure, shortened: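 Luminescence, after 20 min with luciferin detection reagent, reflected CYP2C9 turnover during a 1 h NADPH-driven reaction at 37C. Enzyme-substrate mix contained 0.4% bovine serum albumin and was preincubated with compound 10 min at room temperature.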

[4] = Primary qHTS for inhibitors of nuclear receptor binding SET domain protein 2 (NSD2) in an isogenic RCH-ACV NSD2 p.E1099K mutant (9B) (AID 1645876; active = well fitted curve in the direction sought with a large enough effect; an effect the other way counts as inactive or inconclusive; note: nearly all actives have a fitted effect of over 70% in size)
[5] = Primary qHTS for inhibitors of nuclear receptor binding SET domain protein 2 (NSD2) in an RCH-ACV wild type WT cells (2C) (AID 1645877; active = well fitted curve in the direction sought with a large enough effect; an effect the other way counts as inactive or inconclusive; note: nearly all actives have a fitted effect of over 70% in size)
[6] = biological target: Rap guanine nucleotide exchange factor 3 (Homo sapiens) (UniProt O95398); assay: Confirmatory qHTS for antagonist of cAMP-regulated guanine nucleotide exchange factor 3 (EPAC1) (AID 1645880; active = well fitted curve in the direction sought with a large enough effect; an effect the other way counts as inactive or inconclusive; note: potency is the fitted concentration of half-maximal effect; nearly all actives have a fitted effect of over 55% in size)
Rap guanine nucleotide exchange factor 3 (Homo sapiens), sequence (O95398 whole entry, looked up): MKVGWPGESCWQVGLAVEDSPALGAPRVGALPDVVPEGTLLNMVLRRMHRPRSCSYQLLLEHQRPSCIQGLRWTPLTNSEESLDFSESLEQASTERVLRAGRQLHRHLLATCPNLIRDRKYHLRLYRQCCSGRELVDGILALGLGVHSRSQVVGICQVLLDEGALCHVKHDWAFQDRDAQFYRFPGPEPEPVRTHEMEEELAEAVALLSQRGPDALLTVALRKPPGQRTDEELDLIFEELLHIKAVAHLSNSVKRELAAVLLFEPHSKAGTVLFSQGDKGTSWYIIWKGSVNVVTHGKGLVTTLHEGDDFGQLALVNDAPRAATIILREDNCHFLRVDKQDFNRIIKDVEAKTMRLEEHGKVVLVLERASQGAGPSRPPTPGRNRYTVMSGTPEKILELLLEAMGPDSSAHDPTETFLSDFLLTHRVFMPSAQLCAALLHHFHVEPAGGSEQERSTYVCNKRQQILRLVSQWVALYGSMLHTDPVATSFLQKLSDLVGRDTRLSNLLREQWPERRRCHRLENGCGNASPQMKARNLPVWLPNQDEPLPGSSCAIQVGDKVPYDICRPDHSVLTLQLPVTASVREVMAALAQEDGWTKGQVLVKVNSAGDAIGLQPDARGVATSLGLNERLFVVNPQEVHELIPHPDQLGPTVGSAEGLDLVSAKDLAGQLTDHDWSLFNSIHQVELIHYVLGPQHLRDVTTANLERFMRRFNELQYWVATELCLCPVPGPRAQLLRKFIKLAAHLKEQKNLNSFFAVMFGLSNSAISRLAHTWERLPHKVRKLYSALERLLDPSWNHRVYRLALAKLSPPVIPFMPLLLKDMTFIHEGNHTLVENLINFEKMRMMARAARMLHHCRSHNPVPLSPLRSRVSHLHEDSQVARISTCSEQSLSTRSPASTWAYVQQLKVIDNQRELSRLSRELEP
Procedure, shortened: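 Nucleotide exchange uses 100 nM EPAC1, 250 nM RAP1B-BODIPY-GDP and 50 uM GDP, with compounds in a concentration-titration series. After 5 min at room temperature, fluorescence (480 nm ex/540 nm em) is read every 5 min for 30 min. Data are normalized to control ATA and DMSO.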

[7] = biological target: Rap guanine nucleotide exchange factor 3 (Homo sapiens) (UniProt O95398); assay: Confirmatory qHTS for agonist of cAMP-regulated guanine nucleotide exchange factor 3 (EPAC1) (AID 1645881; active = well fitted curve in the direction sought with a large enough effect; an effect the other way counts as inactive or inconclusive;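 note: EPAC1 catalysed release of BODIPY-GDP from Rap1B seen as fluorescence loss; nearly all actives have a fitted effect of over 75% in size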)
[8] = biological target: Rap guanine nucleotide exchange factor 4 (Homo sapiens) (UniProt Q8WZA2); assay: Confirmatory qHTS for agonist of cAMP-regulated guanine nucleotide exchange factor 4 (EPAC2) (AID 1645884; active = well fitted curve in the direction sought with a large enough effect; an effect the other way counts as inactive or inconclusive;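 note: nucleotide exchange releases bodipy-GDP from Rap1 and this lowers its fluorescence; nearly all actives have a fitted effect of over 65% in size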)
Rap guanine nucleotide exchange factor 4 (Homo sapiens), sequence (Q8WZA2 whole entry, looked up): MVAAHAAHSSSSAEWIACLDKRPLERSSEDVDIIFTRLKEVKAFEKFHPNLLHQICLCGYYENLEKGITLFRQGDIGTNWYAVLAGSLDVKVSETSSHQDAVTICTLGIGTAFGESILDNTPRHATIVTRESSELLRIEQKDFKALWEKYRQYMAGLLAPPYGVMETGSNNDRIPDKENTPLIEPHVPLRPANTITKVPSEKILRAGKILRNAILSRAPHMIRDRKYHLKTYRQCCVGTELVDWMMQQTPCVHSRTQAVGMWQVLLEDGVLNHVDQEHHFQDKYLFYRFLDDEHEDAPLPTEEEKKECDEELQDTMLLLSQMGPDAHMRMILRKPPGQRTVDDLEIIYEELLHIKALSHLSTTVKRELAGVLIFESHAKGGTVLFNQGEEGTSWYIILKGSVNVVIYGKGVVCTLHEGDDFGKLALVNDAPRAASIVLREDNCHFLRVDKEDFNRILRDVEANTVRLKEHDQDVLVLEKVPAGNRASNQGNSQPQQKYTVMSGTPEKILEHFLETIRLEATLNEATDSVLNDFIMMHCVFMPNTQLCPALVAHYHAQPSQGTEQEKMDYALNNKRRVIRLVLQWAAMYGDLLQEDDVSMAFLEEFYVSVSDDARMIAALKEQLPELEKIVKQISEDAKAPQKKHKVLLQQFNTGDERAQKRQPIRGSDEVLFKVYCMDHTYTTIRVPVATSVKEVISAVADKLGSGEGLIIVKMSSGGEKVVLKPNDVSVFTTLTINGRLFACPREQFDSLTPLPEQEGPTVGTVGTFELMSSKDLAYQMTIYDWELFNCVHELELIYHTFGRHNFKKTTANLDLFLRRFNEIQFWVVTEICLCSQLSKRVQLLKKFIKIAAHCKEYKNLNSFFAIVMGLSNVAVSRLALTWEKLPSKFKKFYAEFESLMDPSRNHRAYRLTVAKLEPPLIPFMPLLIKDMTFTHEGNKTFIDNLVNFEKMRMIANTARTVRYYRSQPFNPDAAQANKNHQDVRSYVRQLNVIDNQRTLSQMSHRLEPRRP

Q: What does the source list for `CN(C)[C@@H]1C(=O)C(C(N)=O)=C(O)[C@@]2(O)C(=O)C3=C(O)c4c(O)cccc4C[C@H]3C[C@@H]12`?
A: Potency [1]: inactive; Potency [2]: inactive; Potency [3]: inactive

Q: Which results are given for `O=C(CCC1CCN(Cc2ccccc2)CC1)c1ccc2c(c1)NCCCC2`?
A: Potency [1]: 9.77 µM (active); Potency [3]: inactive

Q: Which Potency [1] does the source give for `CC(=O)CC/C=C(\C)CC/C=C(\C)CC/C=C(\C)CCC=C(C)C` here?
A: inactive

Q: Which results are given for `C[C@@H](O[C@H]1OCCN(Cc2n[nH]c(=O)[nH]2)[C@H]1c1ccc(F)cc1)c1cc(C(F)(F)F)cc(C(F)(F)F)c1`?
A: Potency [1]: 20.4 µM (active); Potency [3]: 12.1 µM (active)

Q: With `CCC(=O)O[C@H]1[C@H](O[C@@H]2[C@@H](C)[C@H](O[C@H]3C[C@@](C)(OC)[C@@H](O)[C@H](C)O3)[C@@H](C)C(=O)O[C@H](CC)[C@@](C)(O)[C@H](O)[C@@H](C)C(=O)[C@H](C)C[C@@]2(C)O)O[C@H](C)C[C@@H]1N(C)C` as the compound, how does the Potency [1] read?
A: inactive

Q: And the Potency [2]?
A: 18.2 µM (active)

Q: And the Potency [3]?
A: inactive

Q: What about the Potency [4] of the same compound?
A: inactive

Q: What about the Potency [5] of the same compound?
A: inactive

Q: What about the Potency [6] of the same compound?
A: 12.5 µM (active)

Q: And the Potency [7]?
A: inactive

Q: What about the Potency [8] of the same compound?
A: inactive

Q: For `COCCOCC(OC)OC`, which Potency [1] is on record?
A: inactive

Q: And the Potency [2]?
A: inactive

Q: And the Potency [3]?
A: inactive

Q: And the Potency [4]?
A: inactive

Q: What about the Potency [5] of the same compound?
A: inactive

Q: Which Potency [1] does the source give for `CC(Oc1c(Cl)cccc1Cl)C1=NCCN1` (centres undefined) here?
A: 8.71 µM (active)

Q: With `CCOC(=O)CN1CCCC1=O` as the compound, how does the Potency [1] read?
A: inactive

Q: What about the Potency [2] of the same compound?
A: inactive

Q: What about the Potency [3] of the same compound?
A: inactive

Q: And the Potency [4]?
A: inactive

Q: For `O=C(O)CCC(=O)OC[C@@H](NC(=O)C(Cl)Cl)[C@H](O)c1ccc([N+](=O)[O-])cc1`, which Potency [1] is on record?
A: inactive

Q: For `O=c1[nH]sc2cc(Cl)ccc12`, which Potency [1] is on record?
A: inactive

Q: With `COc1ccc([C@@H]2Sc3ccccc3NC(=O)[C@@H]2O)cc1` as the compound, how does the Potency [1] read?
A: 13.8 µM (active)
